# Results filed as inconclusive are left out. Calls of active or inactive are those of the source. Unless noted, calls follow the shape of the dose curve; as a rule, active = well fitted curve in the direction sought with a large enough effect; inconclusive = small, poorly fitted or top-dose-only effect, or another doubt; inactive = no such curve, though single readings can be large; an effect the other way counts as inactive or inconclusive.
# How the values were obtained:
# [1] = P-glycoprotein substrates identified in KB-8-5-11 adenocarcinoma cell line, qHTS therapeutic library screen (AID 1346987); also: potency is read from the fitted curve at half-maximal effect; nearly all actives have a fitted effect of over 65% in size
# Outline: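 In this qHTS, P-gp-rich KB-8-5-11 cells received library compounds across a concentration range. Viability was quantified by luminescence after 72 h at 37 degree C.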
# [2] = qHTS to identify inhibitors of the type 1 interferon - major histocompatibility complex class I in skeletal muscle: primary screen against the NCATS Mechanism Interrogation Plate v5.0 (MIPE) Libary (AID 1347411);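 also: plate controls were vehicle for no effect and reference inhibitor for full effect; nearly all actives have a fitted effect of over 65% in size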
# Outline: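 HLA-B HiBit myoblasts, dexamethasone-free medium + 4 ng/ml IFN-b, 24 h compound, 11-pt 1:3 from 46 uM final. Readout: Nano-Glo HiBiT lytic luminescence after 10 min lysis, RT.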
# [3] = target: Glutathione peroxidase 1 (Homo sapiens) (UniProt P07203); experiment: Primary qHTS Assay for Inhibitors of Recombinant Selenoprotein Glutathione Peroxidase 1 (GPX1) (AID 1845191); also: % is scaled to controls: 0 for no effect and ±100 for the full control effect; nearly all actives have a fitted effect of over 65% in size
# Outline: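 NADPH consumption tracked by fluorescence at 340/450 nm between t=0 and t=15 min, room temperature. Final mix: 10 nM GPX1, 100 nM glutathione reductase, 1 mM GSH, 0.5 mM NADPH, 0.5 mM cumene hydroperoxide, 0.01% BSA; 30 min compound–enzyme preincubation.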
# [4] = qHTS drug screen for cell cycle checkpoint inhibitors in PARPi-resistant BRCA-mutant ovarian cancer cell lines. (AID 1963452; calls by dose curve); conditions: PEO1/OlaR viability, CellTiter-Glo luminescence, 96 h, stronger effect = lower value
# Outline: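 PEO1, PEO4 and PEO1/OlaR ovarian cancer cells, 600 per well, exposed 96 h at 37C to a dilution series. Viability read by CellTiter-Glo luminescence, normalized to DMSO and empty wells; activity summarized as Z-AUC.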
# Chain of Glutathione peroxidase 1 (Homo sapiens) (P07203 whole entry, looked up): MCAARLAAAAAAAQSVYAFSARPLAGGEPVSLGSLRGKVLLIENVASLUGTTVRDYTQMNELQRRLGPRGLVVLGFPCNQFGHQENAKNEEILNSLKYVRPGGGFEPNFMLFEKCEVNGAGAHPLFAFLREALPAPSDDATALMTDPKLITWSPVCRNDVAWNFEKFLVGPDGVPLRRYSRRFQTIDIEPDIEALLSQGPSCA
compound,measurement,setting,value
Cc1ccc2cc(-c3c(C)ccc(C(=O)c4c(-c5ccccc5)n(C)n(-c5ccccc5)c4=O)c3N)ccc2n1,Potency,[1],16.4 µM (active)
same,Potency,[2],inactive
same,Potency,[3],inactive
same,Z-AUC,[4],-0.557 (inactive)
same,Z-AUC,[4]; measured here: PEO1 parental Z-AUC,-0.233
same,Z-AUC,[4]; measured here: PEO4 Z-AUC,-0.0214
